PubChem BioAssay (EPA / NIEHS)
More than one record can exist for a structure, and the calls need not agree. The source made the active and inactive calls. How the source made its calls: active means hit-call score of the fitted dose curve at least 0.9, where 1 is the maximum; inactive means score below 0.9.

Assay: ATG_NFI_CIS: Attagene CIS-FACTORIAL HepG2 Assay for human Nuclear Factor I (NFI) (AID 2282989)
Settings: HepG2 cis-regulatory reporter, NFI response element transcription; actives raise or lower the signal
Method: ATG_CIS is a cell-based, multiplexed-readout assay that uses HepG2, a human liver cell line, with measurements taken at 24 hours after chemical dosing in a 24-well plate.ATG_NFI_CIS is one of 52 assay component(s) measured or calculated from the ATG_CIS assay. It is designed to make measurements of mRNA induction, a form of inducible reporter, as detected with fluorescence intensity signals by Reverse transcription polymerase chain reaction (RT-PCR) and Capillary electrophoresis technology.Data from the assay component ATG_NFI_CIS was analyzed into 1 assay endpoint. This assay endpoint, ATG_NFI_CIS, was analyzed with bidirectional fitting relative to DMSO as the negative control and baseline of activity. Using a type of inducible reporter, measures of mRNA for gain or loss-of-signal activity can be used to understand the reporter gene at the transcription factor-level as they relate to the gene NFIA. Furthermore, this assay endpoint can be referred to as a primary readout, because this assay has produced multiple assay endpoints where this one serves a reporter gene function. To generalize the intended target to other relatable targets, this assay endpoint is annotated to the dna binding intended target family, where the subfamily is nuclear factor I.
Human liver HepG2 cells are transiently transfected with multiple reporter transcription units (MRTUs) in 6-well plates using FuGene 6 reagent (Roche; 3 ml FuGene/1 mg DNA). The MRTU constructs are regulated by a cis-regulating element (promoter). […] A major difference between the CIS and TRANS system is that in CIS activities of endogenous TFs are measured, whereas the TRANS assay evaluates changes in activities of exogenous, chimeric NR-Gal4 proteins. […] At the end of 24 hour incubation, total RNA was isolated using TriZol reagent (Invitrogen). The isolated RNA is then reverse-transcribed using oligo(dT) primer and Mo-MLV reverse transcriptase (Invitrogen) with DNAse I (Ambion) treatment for 30 min. The one-tenth of the produced cDNA was amplified by PCR using Taq DNA polymerase (Invitrogen) and two reporter sequence-specific primers. The PCR products were fluorescently labeled by primer extension with 6-arboxyfluorescein (6-FAM) 5'-labeled reporter sequence-specific primer (2 min at 95 C, 20 s at 68 C and 10 min at 72 C) and these products were digested with 5U of HpaI (New England Biolabs) for 2h at 37 C. The fragments were purified using Qiaquick PCR columns (Qiagen), analyzed on an ABI 3130xL genetic analyzer (Applied Biosystems) with peak positions identified by using a set of X-rhodamine (ROX)-labeled MapMarker1000 molecular weight standards (BioVentures). The raw capillary electrophoresis data was processed using Attagraph software (Attagene).

| SMILES | outcome | AC50 |
| --- | --- | --- |
| CCOC(=O)CC(SP(=S)(OC)OC)C(=O)OCC (stereo not given) | inactive |  |
| COC(=O)C=C(C)OP(=O)(OC)OC | inactive |  |
| CN(C)C(=S)SSC(=S)N(C)C | inactive |  |
| COP(N)(=O)SC (stereo not given) | inactive |  |
| COc1ccc(C(c2ccc(OC)cc2)C(Cl)(Cl)Cl)cc1 | inactive |  |
| CCNc1nc(Cl)nc(NC(C)C)n1 | inactive |  |
| OC(c1ccc(Cl)cc1)(c1cncnc1)c1ccccc1Cl (stereo not given) | inactive |  |
| C=CCC1=C(C)C(OC(=O)C2C(C=C(C)C)C2(C)C)CC1=O (stereo not given) | inactive | 61.6 µM (active) [middle of 5 runs] |
| CCOC(=O)C(Cl)Cc1cc(-n2nc(C)n(C(F)F)c2=O)c(F)cc1Cl (stereo not given) | inactive |  |
| Fc1ccc(Oc2ccnc3cc(Cl)cc(Cl)c23)cc1 | inactive |  |
| CC(C)C1(C)N=C(c2nc3ccccc3cc2C(=O)O)NC1=O (stereo not given) | inactive |  |
| CC(Oc1ccc(Cl)cc1Cl)C(=O)O (stereo not given) | inactive |  |
| O=C(O)COc1nc(Cl)c(Cl)cc1Cl | inactive |  |
| CC1COC(Cn2cncn2)(c2ccc(Oc3ccc(Cl)cc3)cc2Cl)O1 (stereo not given) | inactive |  |
| CCCCC(CC)COC(=O)c1ccccc1C(=O)OCC(CC)CCCC (stereo not given) | inactive |  |
| COC(=O)N(OC)c1ccccc1COc1ccn(-c2ccc(Cl)cc2)n1 | inactive |  |
| CCNc1nc(Cl)nc(NCC)n1 | inactive |  |
| CCON=C(CC)C1=C(O)CC(c2c(C)cc(C)cc2C)CC1=O (stereo not given) | inactive |  |
| COP(=S)(OC)Oc1nc(Cl)c(Cl)cc1Cl | inactive |  |

| SMILES | outcome | AC50 |
| --- | --- | --- |
| Cc1cc(Cl)ccc1OCC(=O)O | inactive |  |
| CCCCOC(=O)c1ccccc1C(=O)OCCCC | inactive |  |
| C=CCC1=C(C)[C@@H](OC(=O)[C@@H]2[C@@H](C=C(C)C)C2(C)C)CC1=O | inactive |  |
| COc1nc(C)nc(NC(=O)NS(=O)(=O)c2ccccc2Cl)n1 | inactive |  |
| C#CCOS(=O)OC1CCCCC1Oc1ccc(C(C)(C)C)cc1 (stereo not given) | inactive |  |
| COc1nc(C)nc(NC(=O)NS(=O)(=O)c2ccccc2CCC(F)(F)F)n1 | inactive |  |
| N#Cc1cc(Br)c(O)c(Br)c1 |  | 10.8 µM (active) |
| CCCN(CCC)c1c([N+](=O)[O-])cc(S(N)(=O)=O)cc1[N+](=O)[O-] | inactive |  |
| CO/C=C(/C(=O)OC)c1ccccc1Oc1cc(Oc2ccccc2C#N)ncn1 | inactive |  |
| CCCCNC(=O)OCC#CI | inactive | 49 µM (active) |
| CCc1nn(C)c(C(=O)NCc2ccc(C(C)(C)C)cc2)c1Cl |  | 0.353 µM (active) |
| CON(C)C(=O)Nc1ccc(Cl)c(Cl)c1 | inactive |  |
| CCOc1cc(Oc2ccc(C(F)(F)F)cc2Cl)ccc1[N+](=O)[O-] | inactive |  |
| Cc1c(F)c(F)c(COC(=O)C2C(/C=C(\Cl)C(F)(F)F)C2(C)C)c(F)c1F (stereo not given) | inactive |  |
| CC(C)Oc1cc(-n2nc(C(C)(C)C)oc2=O)c(Cl)cc1Cl | inactive |  |
| COC(=O)C(C)Oc1ccc(Oc2ccc(Cl)cc2Cl)cc1 (stereo not given) | inactive |  |
| COc1cnc(OC)n2nc(NS(=O)(=O)c3c(OCC(F)F)cccc3C(F)(F)F)nc12 | inactive |  |
| CCCCNC(=O)n1c(NC(=O)OC)nc2ccccc21 | inactive |  |
| CS/C(C)=N/OC(=O)N(C)SN(C)C(=O)O/N=C(\C)SC | inactive |  |
